Screening results: PubChem, National Center for Advancing Translational Sciences (NCATS)
ELG1 repair inh: inhibitors of ELG1-dependent DNA repair in HEK293T cells | HEK293T ELG1-luciferase reporter, luminescence, 16 h; DNA damage induced by 5-fluorouridine | Potency, µM (top dose mostly 46.1 µM), for the others: top-dose activity change, negative = inhibition, actives largely listed as inhibitors | actives 2.3% (n = 330,000) | AID 504467; also: % is scaled to controls: 0 for no effect and ±100 for the full control effect; nearly all actives have a fitted effect of over 55% in size
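Step one: seed 2,000 cells per well. Step two: pin-transfer compound or DMSO alongside 5-fluorouridine. Step three: incubate 16 hr, 37 °C, 5% CO2. Step four: add ONE-Glo, wait 30 min, read luminescence.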
VP16 counter: Gal4-VP16 reporter inhibition counter-screen; AID 2546; Drosophila S2 Gal4-VP16 UAS-luciferase, luminescence, 20 h; Potency, µM (series often up to 53.6 µM), for inactives: top-dose activity, negative = inhibition, hits mostly inhibitors; actives 3.5% (n = 310,000);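 also: Gal4-VP16 expression switched on by copper sulfate through the metallothionein promoter; % is scaled to controls: 0 for no effect and ±100 for the full control effect; nearly all actives have a fitted effect of over 50% in size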
RORg inh: blocks mouse ROR gamma transcriptional activity | P51450 | Drosophila S2 Gal4-RORgamma UAS-luciferase reporter, 20 h | Potency, µM (doses to about 53.6 µM), inactives show at the highest dose activity change, negative = inhibition, actives largely listed as inhibitors | actives 5.4% (n = 310,000) | AID 2551; also: % is scaled to controls: 0 for no effect and ±100 for the full control effect; nearly all actives have a fitted effect of over 60% in size
Target sequence (P51450 whole entry, looked up, the tested form may be a part): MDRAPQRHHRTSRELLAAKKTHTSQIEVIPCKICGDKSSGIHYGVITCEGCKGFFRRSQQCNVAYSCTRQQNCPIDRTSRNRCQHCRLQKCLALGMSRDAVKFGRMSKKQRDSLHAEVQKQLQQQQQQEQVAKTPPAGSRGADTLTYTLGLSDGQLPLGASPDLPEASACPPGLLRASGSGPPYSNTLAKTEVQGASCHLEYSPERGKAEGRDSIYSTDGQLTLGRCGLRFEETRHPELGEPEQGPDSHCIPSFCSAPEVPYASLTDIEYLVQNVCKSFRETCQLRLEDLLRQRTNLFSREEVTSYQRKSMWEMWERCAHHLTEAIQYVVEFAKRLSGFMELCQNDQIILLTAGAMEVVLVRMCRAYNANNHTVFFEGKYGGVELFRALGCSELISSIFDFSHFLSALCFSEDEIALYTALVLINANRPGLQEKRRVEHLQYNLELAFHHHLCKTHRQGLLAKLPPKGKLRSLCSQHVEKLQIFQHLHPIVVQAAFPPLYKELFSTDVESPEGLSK
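Stable Schneider cell line, Gal4 DNA-binding domain fused to ROR gamma, UAS-luciferase. Cmpd 1 hr RT → CuSO4 700 uM final → 20 hr RT → luciferase reagent 10 min → luminescence.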
MCF10A rerep: DNA re-replication induction in MCF 10a cells; AID 624296; actives 2.9% (n = 350,000); MCF 10A DNA re-replication, Hoechst nuclear intensity, 48 h; Potency, µM (doses to about 46.1 µM), for the others: at the highest dose activity, positive = re-replication, actives largely listed as activators; also: % of control where 0% means no effect; nearly all actives have a fitted effect of over 50% in size
SW480 rereplic: DNA re-replication induction in SW480 cells; AID 624297; actives 1.8% (n = 340,000); Potency, µM (highest dose often 46.1 µM), inactives show at the top dose re-replication activation, actives largely listed as activators; SW480 DNA re-replication, Hoechst DNA content imaging, 48 h; also: % of control where 0% means no effect; nearly all actives have a fitted effect of over 55% in size
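Cells (250 per well) received 23 nL compound or DMSO by pin tool and were kept 48 hr at 37 C, 5% CO2. Nuclei were then stained with Hoechst for 40 min and scanned for DNA content.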
* marks the source's active call; other numbers are inactive results; ? = inconclusive; · = not tested or not shown; [ ] = remark or other dose. Rows were chosen to be rich in hits. Some 10% of all compounds tested hit in one or more screens of this group. Calls follow the shape of the dose curve; as a rule, active = well fitted curve in the direction sought with a large enough effect; inconclusive = small, poorly fitted or top-dose-only effect, or another doubt; inactive = no such curve, though single readings can be large; an effect the other way counts as inactive or inconclusive. Potency is read from the fitted curve at half-maximal effect.

SMILES	ELG1 repair inh	VP16 counter	RORg inh	MCF10A rerep	SW480 rereplic
CCOc1cc(NC(=S)Nc2ccccc2)c(OCC)cc1NC(=O)c1ccccc1	?	10µM*	1.78µM*	19.0%	13.3%
Cc1cccc(-n2cc(CN3CCN(Cc4nccn4C)CC3)c(-c3cccc(F)c3)n2)c1	18.3µM*	?	11.2µM*	-9.1%	0.9%
Cc1cc(F)ccc1NC(=O)c1cc(S(=O)(=O)N2CCCC2)cn1C	-1.7%	8.2%	16.1%	0.9%	0.7%
Cn1c(=O)n2n(c1=O)[C@H]1[C@H](O)[C@H]3O[C@@H]3/C(=N/OC[C@@H](O)COCc3ccco3)[C@@H]1CC2	·	-6.2%[10 µM]	-2.2%[10 µM]	·	·
O=C(N/C(=C\c1cccnc1)C(=O)N1CCC(O)CC1)c1ccccc1	3.1%	4.8%	-16.2%	-0.6%	-0.3%
COc1ccc(N(CC(=O)Nc2ccccc2C(=O)NCC(C)C)S(C)(=O)=O)cc1	-11.4%	-2.8%	6.0%	-5.0%	18.4µM*
COc1ccc(S(=O)(=O)N2CCN(C(=O)C3COc4ccccc4O3)CC2)cc1 (stereo unspecified)	-21.7%	·	·	5.4%	-9.3%
Cc1cccc([C@@H]2[C@@H]3C(=O)N(Cc4ccccc4)C(=O)[C@@H]3[C@]3(Cc4ccc(Cl)cc4)C(=O)N(c4ccc(Br)cc4)C(=O)N23)c1	8.1%	5.8%	17.1%	-27.2%	-7.0%
C=CCSc1nc(-c2ccc3c(c2)OCO3)cc(C(F)(F)F)c1C#N	-0.6%	-1.2%	-11.8%	14.6%	7.31µM*
COCCNC(=O)/C(C#N)=C/c1ccc(C)o1	4.0%	18.4%	-0.1%	4.4%	?
COc1ccc(OC)c(C2CC(c3c(-c4ccccc4)c4cc(Cl)ccc4[nH]c3=O)=NN2S(C)(=O)=O)c1 (stereo unspecified)	5.17µM*	-8.4%	?	7.31µM*	?
COc1cc2nc(CC(C)C)n(NC(=O)c3ccccc3Br)c(=O)c2cc1OC	-25.0%	-0.3%	29.8%	6.51µM*	0.3%
CC1(C)O[C@@H]2C[C@H]3[C@@H]4CCC5=CC(=O)C=C[C@]5(C)[C@@]4(F)[C@@H](O)C[C@]3(C)[C@]2(C(=O)CO)O1	?	2.6%	?	-1.5%	12.3%
CCOC(=O)C1CCN(C(=O)CNC(=O)c2nn(-c3ccc(OC)cc3OC)c(=O)c3ccccc23)CC1	?	-3.1%	-4.7%	25.9%	-2.5%
Cc1ccc(S(=O)(=O)N2CCOCC2)cc1NC(=O)CNCc1cccnc1	5.8%	5.5%	-1.5%	0.1%	-5.3%
COCCN(CC1CCCN(C2Cc3ccccc3C2)C1)C(=O)c1ccc(C(C)=O)cc1 (stereo unspecified)	21.1%	-13.3%	9.8%	?	0.316µM*
Cn1cc(/C=N/NC(=O)COc2ccccc2[N+](=O)[O-])c2ccccc21	-15.9%	12.6µM*	?	13.0%	-14.4%
COc1ccc(NC(=O)c2cccs2)cc1	?	-9.9%	-15.6%	-0.3%	-6.0%
CC(=O)N1N=C(c2c(-c3ccccc3)c3cc(C)ccc3[nH]c2=O)CC1c1ccco1 (stereo unspecified)	23.1µM*	-11.1%	34.8%	?	8.6%
S=C(NCc1ccco1)NCC(c1ccco1)N1CCCCC1 (stereo unspecified)	26.7%	15.8%	20.7%	2.0%[9.22 µM]	?
Cc1cc(-c2n[nH]c(=S)n2/N=C/c2cccc(O)c2)n[nH]1	0.0%	0.2%	2.9%	8.1%	10.8%
Cc1ccc(/C=C2/SC(=S)N(c3ccc(S(=O)(=O)Nc4nccs4)cc3)C2=O)cc1	?	0.794µM*	5.62µM*	13.0%	-6.0%
Cc1cc(C)nc(Nc2ccccc2Br)n1	0.0%	12.9%	-6.3%	-2.5%	-9.0%
c1cn2c(NC3CCCCC3)c(-c3ccc(SC4CCCCC4)cc3)nc2cn1	?	·	·	?	-1.5%
Cc1ccc2ncccc2c1NS(=O)(=O)c1ccccc1	-11.1%	-3.1%	?	1.6%	-4.7%
SMILES	ELG1 repair inh	VP16 counter	RORg inh	MCF10A rerep	SW480 rereplic
Cc1ccccc1-n1c(=O)n(Cc2ccco2)c(=O)c2[nH]cnc21	14.9%	0.0%	8.6%	-2.1%	-5.2%
Cc1ccc(SCCNC(=S)Nc2ccc(C)c(C)c2)cc1	-20.1%	8.91µM*	4.47µM*	14.6µM*	?
Cc1ccc2c(c1)c1c3n2CCN=C3CCC1	-14.0%	?	11.2µM*	23.7%	4.9%
COCCOC(=O)C1=C(C)N(c2ccccc2)C(=S)NC1c1ccccc1C(F)(F)F (stereo unspecified)	-17.3%	?	17.8µM*	14.9%	-22.3%
Cc1cccc(NC2=NC(=S)N(c3cccc(C(=O)O)c3)C23CCCCC3)c1	-0.2%	0.1%[10 µM]	2.8%	-4.8%	-124.4%
CCCc1cc(=O)[nH]c(SCC(=O)NC2(C#N)CCCCC2)n1	11.7%	·	·	4.0%	-31.2%
O=C(NC(=S)Nc1cccc(S(=O)(=O)NC2=NCCC2)c1)c1cc(-c2ccco2)nc2ccccc12	?	-2.8%	-7.4%	?	9.2µM*
Nc1ccc2oc3ccccc3c2c1	?	17.7%	28.7%	?	50.2%
Cc1c(OCC(=O)NC2CC(C)(C)NC(C)(C)C2)ccc2c3c(c(=O)oc12)CCC3	27.3%	-3.0%	-3.8%	11.2%	?
CCNC(=S)NNC(=O)c1cc(-c2ccccc2C)nc2ccccc12	-8.3%	-24.8%	0.562µM*	18.8%	-3.5%
CCN(CC)C(=O)c1[nH]cnc1C(=O)Nc1cccc(C)c1	11.5%	·	·	-5.8%	-24.3%[9.22 µM]
CCN(CC)c1ccc(/C=N/NC(=O)c2cccc(S(=O)(=O)N3CCOCC3)c2)c(O)c1	?	11.2µM*	2.82µM*	14.6µM*	?
Cc1ccc(NNC(N)=S)cc1Cl	1.6%	5.01µM*	?	-3.1%	1.4%
CCN(CC)c1ccc(-c2nc3cnccn3c2NC2CCCC2)cc1	-1.7%	-15.6%	27.4%	16.4µM*	20.6µM*
Cc1ccn2cc(-c3cccc(NC(=O)CCC(=O)O)c3)nc2c1	?	10µM*	7.08µM*	-8.4%	-7.6%
Cc1ccc(C)c(-c2nnc(NC(=O)CCS(=O)(=O)c3ccc(F)cc3)o2)c1	14.3%	·	·	?	-4.4%
COc1ccc(C(=O)C2CCCN(Cc3cccc4c3OCO4)C2)cc1OC (stereo unspecified)	1.1%	10.0%	-1.7%	25.6%	7.7%
O=C(/C=C/c1cn(-c2ccccc2)nc1-c1ccc2c(c1)OCCO2)NCCO	?	?	?	-2.2%	-5.0%
COc1ccc(CNC(=S)Nc2ccccc2)cc1Cl	-19.3%	?	?	7.9%	-3.5%
COc1ccc(-c2csc(N3CCN(c4cc(C)nc5ccccc45)CC3)n2)cc1OC	8.2µM*	-4.6%[10 µM]	-40.7%	23.5%	?
S=C(NCc1ccco1)Nc1ccccn1	?	12.6µM*	1.78µM*	-1.9%	-2.7%
COC(=O)[C@@]12CCCCN1[C@H](c1ccc(-c3ccc(OC)cc3)c(OC)c1)[C@@H]1C(=O)N(C)C(=O)[C@@H]12	-10.1%	·	·	?	?
COc1ccccc1N(C)S(=O)(=O)c1ccc(C(=O)N2CCCc3ccccc32)cc1	14.6µM*	-18.1%	39.8%	?	18.0%
O=C(NNC(=O)c1ccccc1[N+](=O)[O-])c1csc(N2CCOCC2)n1	1.2%	·	·	2.2%	1.2%
CC(C)Oc1cccc(-c2cc(C(=O)NC(=S)N(C)c3ccccc3C(=O)O)c3ccccc3n2)c1	?	?	11.2µM*	?	-3.1%
